# In the library only some 6% were active in any assay of this set; here they are far more common.
# DRD3 agonist: activates the human D3 dopamine receptor | D3R DiscoveRx beta-arrestin cells, luminescence, 90 min | max activation, % | actives 0.58% (n = 410,000); in the data active = max activation above about 30%; note: 0% is about no effect
#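 Agonist-mode cell screen: cells plated at 1500/well and incubated overnight at 37 °C, then exposed to library compounds for 90 min at 37 °C. Detection reagent was added for 30–60 min at room temperature, and luminescence was read.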
# D1 antagonist: human D1 dopamine receptor antagonism; P21728; HEK293 TREx D1 cells, calcium flux, dopamine EC80; active compounds read low; activity change, negative = inhibition, % at 10 µM; actives 3.2% (n = 360,000); in the data active = activity change below about -30%; note: % is set by controls: 0 for no effect and ±100 for the full control effect
# Target sequence (P21728 whole entry, looked up): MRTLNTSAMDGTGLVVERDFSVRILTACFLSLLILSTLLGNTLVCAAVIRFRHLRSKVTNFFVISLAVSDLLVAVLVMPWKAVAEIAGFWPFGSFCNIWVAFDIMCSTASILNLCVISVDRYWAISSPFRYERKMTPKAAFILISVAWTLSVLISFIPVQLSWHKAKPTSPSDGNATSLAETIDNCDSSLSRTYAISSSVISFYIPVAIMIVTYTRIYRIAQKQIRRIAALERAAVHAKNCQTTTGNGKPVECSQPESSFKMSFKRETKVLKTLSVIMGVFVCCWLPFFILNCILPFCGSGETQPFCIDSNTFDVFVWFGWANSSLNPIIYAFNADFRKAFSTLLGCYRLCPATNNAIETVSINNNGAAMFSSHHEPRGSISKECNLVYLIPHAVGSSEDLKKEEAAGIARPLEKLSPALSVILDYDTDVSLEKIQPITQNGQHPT
#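 Inducible Hek293 Trex D1 cells (tetracycline, overnight, 30 C). Calcium dye 30–90 min RT. Antagonist mode: EC80 dopamine added after 180 s compound read.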
# D1 ag: agonists of human D1 dopamine receptor. P21728. HEK293 T-REx D1 cells, calcium flux, agonist mode. activation, % at 2 µM. actives 1% (n = 360,000). AID 504660; in the data active = activation above about 30%; note: 0% is about no effect
#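 Tetracycline-induced HEK293 TREx D1 cells, force-coupled to calcium signalling, were dye-loaded with a no-wash calcium kit. Compound was pin-added after a 10 s baseline. Fluorescence was read kinetically at 1 cycle/s for 180 s, with calcium rises flagged as agonism.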
# D1 PAM: human D1 dopamine receptor positive modulation; HEK293 TREx D1 cells, calcium flux, dopamine EC20 potentiation; actives 0.036% (n = 360,000); P21728; potentiation, % at 10 µM; AID 504651; in the data active = potentiation above about 30%; note: 0% is about no effect
# D3 antag: blocks the human D3 dopamine receptor | P35462 | D3R cells, DiscoveRx beta-arrestin luminescence, antagonist mode; active compounds read low | max response, negative = inhibition, % | actives 2.5% (n = 360,000) | AID 652054; in the data active = max response below about -50%; note: % is set by controls: 0 for no effect and ±100 for the full control effect
#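 Cells plated overnight at 1500 cells/well, then exposed to library compounds with dopamine controls for 90 minutes at 37 degrees C. DiscoveRx reagent added for 30–60 minutes at room temperature; luminescence read, quantitative HTS format.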
# Starred values were filed as active, the others as inactive; ? = inconclusive; nt = no result given.
SMILES,DRD3 agonist,D1 antagonist,D1 ag,D1 PAM,D3 antag
Cc1ccc(NC(=O)C(=O)NCCc2sc(-c3ccc(Cl)cc3)nc2C)cc1C,1.9,21.9,2.4,-0.6,nt
CCCC[C@]12Cc3cc(C#N)ccc3C(O1)c1c(cc(-c3ccccc3)oc1=O)O2,nt,3.6,1.6,1.9,nt
Cc1ccc(S(=O)(=O)c2nnn3c2nc(N2CCCC(C)C2)c2cc(Cl)ccc23)cc1C (configuration not stated),8.2,-4.3,-0.1,0.3,nt
Cc1cc(C(F)(F)F)n2ncc(C(=O)O)c2n1,1.7,-31.0*,4.4,nt,13.0
NCCCC[C@H](NC(=O)[C@@H]1CCCN1C(=O)[C@@H]1CSSC[C@H](N)C(=O)N[C@@H](Cc2ccccc2)C(=O)N[C@@H](Cc2ccccc2)C(=O)N[C@@H](CCC(N)=O)C(=O)N[C@@H](CC(N)=O)C(=O)N1)C(=O)NCC(N)=O,-1.8,nt,nt,nt,nt
COc1cccc(NC(=O)C2CCN(Cc3cnn(-c4ccccc4)c3-n3cccc3)CC2)c1,-0.9,9.2,-0.2,0.1,-50.1*
CCOCCn1ccc2c(OCC(=O)Nc3cccc(F)c3)cccc2c1=O,7.7,nt,2.7,-3.0,nt
Cc1cc(C)c2c(N)c(-c3nnc(SCc4ccc(Cl)cc4)n3C)sc2n1,13.9,-38.9*,0.0,2.5,2.8
Cc1cccc(OCCCN2CCCCCC2)c1,-29.8,-25.0,3.4,-6.2,-50.8*
COCCNCc1ccccc1,-2.4,-10.4,5.9,-4.2,12.7
CC(C)CNc1nc(Oc2ccc(=O)n(-c3ccccc3)n2)nc(N2CCOCC2)n1,1.3,-22.9,0.9,-3.9,20.4
CCCCOC(=O)Cn1c(=O)n(CC(=O)OCCCC)c2ccccc21,-12.5,-7.7,1.4,2.9,3.7
COc1cc(-c2noc(C)c2-c2ccc(N(C)C)nc2)cc(OC)c1OC,-5.5,-59.0*,88.9*,0.4,-13.5
CCN(Cc1ccc(OC)cc1)c1ccc(-c2nc(-c3ccncc3)no2)cc1[N+](=O)[O-],-6.8,3.7,26.6,5.3,nt
C/C(=N/NC(=O)CN1CCN(S(=O)(=O)c2ccc(C)cc2)CC1)c1cccc(O)c1,6.2,11.3,1.1,-4.6,1.0
CCc1ccc(CN(Cc2cn[nH]c2-c2ccc(OC)cc2)C(=O)Nc2ccc(Br)cc2)cc1,17.4,3.7,7.2,-2.0,nt
Cc1cc(C)c2c(n1)nn1c(C)c(CCC(=O)NCc3ccccc3Cl)c(C)nc21,-7.3,2.1,0.2,0.6,nt
Cc1sc2ncn(CC(=O)N3CCN(c4ccc(Cl)cc4)CC3)c(=O)c2c1S(=O)(=O)N1CCN(c2ncccn2)CC1,1.1,0.5,2.2,-0.9,nt
COc1ccc(N=CC2=C(O)c3ccccc3C2=O)c(OC)c1,-4.1,-0.9,3.0,-1.7,-57.9*
O=C(Cc1ccc(Cl)cc1)OCc1nnc(-c2ccccc2)o1,0.7,10.9,1.5,-3.8,-11.1
CCOc1ccc(CNC(=O)c2cc3c(s2)-c2ccccc2OC3)cc1,-3.6,-9.8,3.6,-7.0,nt
Cc1ccccc1OCCn1c(C)nc2ccccc21,4.3,-41.4*,14.1,-10.0,-1.9
CCN(CC)C(=O)[C@H]1CC(CC(=O)NCCC2=CCCCC2)C(=O)N2CCc3c([nH]c4ccc(OC)cc34)[C@]12C (some centres not stated),41.0*,nt,nt,nt,0.0
CCCCN(C)C(=O)c1nc2ccccn2c1CNCCCn1ncc2ccccc21,-13.9,2.5,4.6,-11.2,-76.7*
COc1ccc(NC(=O)C2CCN(S(=O)(=O)c3c(C)noc3/C=C/c3cccs3)CC2)cc1Cl,-1.0,-27.0,0.7,3.1,nt
SMILES,DRD3 agonist,D1 antagonist,D1 ag,D1 PAM,D3 antag
CCOc1ccc(NC(=O)N2CCOc3ccccc32)cc1,-6.6,8.0,-1.4,0.0,nt
OC[C@@H]1[C@@H](c2ccc(Cl)cc2)C(c2ccc(F)cc2)=NN1c1ccccc1,6.8,nt,nt,nt,18.5
COc1ccccc1Nc1c2c(nc3ccc(NC(=O)c4cccc(OC)c4OC)cc13)CCCC2,53.6*,0.4,-1.7,0.5,nt
CC(=O)c1cc(C#N)c(N2CCCC2)nc1C,6.7,-36.3*,7.3,2.8,5.7
COc1ccccc1N1CCN(S(=O)(=O)c2ccccc2F)CC1,-14.3,-32.0*,15.9,8.8,-5.7
COc1ccc(NS(=O)(=O)c2ccc(-c3coc(C)n3)cc2)c(OC)c1,-2.6,-32.6*,8.1,-7.8,12.1
COc1cc2c(cc1OC)C(COc1ccc(C(C)C)cc1)NCC2 (configuration not stated),-11.8,-26.8,40.5*,-3.6,-9.6
CC(=O)NC12CC3CC(C1)CC(C(=O)Nc1c(C)n(C)n(-c4ccccc4)c1=O)(C3)C2,4.3,-40.8*,3.4,0.3,0.8
O=C(CS(=O)(=O)c1cccc2nsnc12)N1CCN(c2cccc(C(F)(F)F)c2)CC1,1.7,-13.2,8.1,3.8,nt
CCOc1ccc(NC(=O)CSc2nnc(-c3ccncc3)n2-c2ccccc2)cc1,-7.2,-1.0,-0.4,-4.3,nt
O=C(Nc1c2c(nn1-c1ccc(Cl)cc1)CS(=O)(=O)C2)c1cccc(F)c1,-6.2,-29.0,-0.2,3.3,nt
O=C(COC(=O)CNC(=O)c1ccc(Cl)cc1Cl)NNC(=O)c1ccccc1,-5.5,-17.4,-0.4,-14.9,-20.9
Cc1ccc(C(=O)Nc2ccc3nc(SCC(=O)N4CCc5ccccc54)sc3c2)cc1,-13.7,-5.0,4.3,-1.4,nt
O=C(Nc1nc(-c2cc(F)ccc2F)cs1)c1cccc(N2C(=O)CCC2=O)c1,-5.2,-32.4*,9.4,-4.8,8.5
COC(=O)[C@H](C)N(Cc1ccc(Cl)c(Cl)c1)S(=O)(=O)CCN1CCCC1,-72.7,nt,nt,nt,-67.8*
CCc1nnc(NC(=O)CCC(=O)N2CCN(Cc3ccc(C)cc3C)CC2)s1,-14.2,-4.2,1.4,1.4,1.5
Cc1ccc(C(=O)Nc2cccc(N(C)S(C)(=O)=O)c2)cc1S(=O)(=O)Nc1ccccc1,43.6*,-23.7,0.8,-1.1,91.3
Cc1ccc(S(=O)(=O)CCC(=O)OCC(=O)c2cc(C)ccc2C)cc1,-6.1,7.6,0.4,4.8,4.3
Cc1csc(NC(=O)CSc2ncnc3c2cnn3-c2ccccc2Cl)n1,3.0,-30.9*,6.7,-12.7,-16.1
Cc1ccccc1NC(=O)c1c(C)oc2ccc(O)c(CN3CCCCCC3)c12,-29.8,0.7,5.4,-0.8,nt
CCCCOC(=O)c1cccc(NC(=O)c2cc3ccccc3o2)c1,-12.9,-4.1,30.4*,-3.3,nt
CC(C)(C)OC(=O)N1CCC(c2c(C(=O)NC3CCN(Cc4ccccc4)CC3)cnn2-c2ccc(F)cc2F)CC1,-19.0,-8.2,15.4,-1.6,nt
COc1nccnc1NS(=O)(=O)c1ccc(NC(=S)NC(=O)c2ccccc2)cc1,-5.4,6.3,-0.1,-0.6,?
CC(C(=O)Nc1ccc2c(c1)OCCO2)n1nnc(-c2ccccc2)n1 (configuration not stated),4.3,-52.6*,14.4,2.9,1.3
O=C(COc1ccccc1[N+](=O)[O-])Nc1cc(-c2nc3cc(Cl)ccc3o2)ccc1Cl,-8.5,-45.2*,0.3,-2.1,nt
COc1ccc(N(CC(=O)NC2CCCCC2)C(=O)CCC(=O)Nc2nc(C)cs2)cc1OC,-2.1,-45.4*,0.0,0.8,-1.7

# Bioassay records deposited in PubChem by National Center for Advancing Translational Sciences (NCATS).
